Source: PubChem BioAssay (NCI)
This is part of a sample that, as a whole, favours compounds with a hit. Of some 83,000 tested, about 20% had one in any assay.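 Assay: single dose, 48 h. Readout: percent growth (0 = no net growth; negative = cell death). Active: <10.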 Activity calls are given as the source filed them.

tested on: MDA-MB-231 breast; assay: NCI-60 one-dose screen, 48 h (100 = growth as untreated, 0 = no growth, -100 = all killed); details: 10 µM unless noted

| Structure (SMILES) | growth |
| --- | --- |
| CNc1sc(S(=O)(=O)NC)nc1S(=O)(=O)c1ccc(C)cc1 | 101% (inactive) |
| COc1cccc(N2CCN(C3=C(Cl)C(=O)c4ncccc4C3=O)CC2)c1 | 85.1% (inactive) |
| O=C1[C@@H]2Cc3c([nH]c4ccccc34)[C@@H](c3ccc(Cl)cc3)N2C(=O)CN1C1CCN(Cc2ccccc2)CC1 | 64.2% (inactive) |
| CC(=O)OCCCCN1C=C/C(=C\C(=O)n2ccc3ccccc32)c2ccccc21 | 86.6% (inactive) |
| CN1CCN(c2ccc(Nc3nc(NCCNS(=O)(=O)c4ccc5ccccc5c4)c4sccc4n3)cc2)CC1 | 74.3% (inactive) |
| CC1=C(C)C(=O)C(Nc2ccc3c(c2)OCCO3)=C(Br)C1=O | 88.3% (inactive) |
| C=C(C)[C@@H]1CC[C@]2(C(=O)NC3CCCCC3)CC[C@]3(C)[C@H](CC[C@@H]4[C@@]5(C)CC[C@H](N)C(C)(C)[C@@H]5CC[C@]43C)[C@@H]12 | 108% (inactive) |
| CCOC(=O)c1c(NC(=O)c2ccc(C(F)(F)F)cc2)sc2c3c(ccc12)OCN(C)C3 | 10.9% (inactive) |
| C#CCN(C)CCCOc1ccc(NCc2ccc(/C=C/C(=O)NO)cc2)cc1Cl | 16.1% (inactive) |
| COc1cc(/C=N\NC(=O)c2ccc3nc(-c4ccc(Br)cc4)[nH]c3c2)cc(OC)c1OC | 101% (inactive) |
| C=C1CCc2nc(SCC(=O)O)ccc2N1 | 105% (inactive) |
| CN1CCC[C@]2(C)[C@H]3CC[C@@H]4[C@@H]5[C@H]6OC[C@@]5(CCC6(C)C)CC[C@@]4(C)[C@]3(C)CC[C@H]2C1(C)C | 67.3% (inactive) |
